# The list is not random: actives were taken first. Their share in the collection is about 12%.
# BAZ2B block = inhibitors of human BAZ2B bromodomain. Q9UIF8. AlphaScreen BAZ2B-H3K14Ac peptide displacement. Potency, µM (doses to about 114 µM), usual class: inhibitors. actives 4.4% (n = 360,000). AID 504333; also: nearly all actives have a fitted effect of over 60% in size
#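 Complex of BAZ2B and biotin-H3K14Ac (50 nM apiece) forms over 30 min at RT, then faces library compounds up to 110 uM for another 30 min; AlphaScreen beads added, 20 min dark incubation, luminescence read.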
# G9a inh = inhibitors of human histone lysine methyltransferase G9a | Q96KQ7 | G9a H3K9 monomethylation, AlphaScreen, 2 h | Potency, µM (doses to about 102 µM), actives largely listed as inhibitors | actives 8.8% (n = 350,000); also: nearly all actives have a fitted effect of over 75% in size
#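 Using a bead-based AlphaScreen, monomethylated H3K9 product from 2 h room-temperature reactions (G9a 20 nM, peptide 500 nM, SAM 20 uM) was detected with 0.5 ug/mL rabbit anti-H3K9me1 antibody.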
# Sfp PPTase inh = inhibitors of Bacillus subtilis Sfp phosphopantetheinyl transferase; actives 3.5% (n = 310,000); AID 1490; Potency, µM, actives largely listed as inhibitors; Biochemical Sfp PPTase activity, qHTS; Q9F4F7;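 also: the enzyme is Sfp with the accession as filed and its product quenches rhodamine fluorescence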
#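 Fluorescence-quenching assay: 15 nM Sfp-PPTase preincubated 15 min at room temperature with compound, then 5 uM rhodamine-CoA and 12.5 uM BHQ-2-labelled YbbR peptide added. Fluorescence (ex 525/em 598 nm) read at start and after 30 min; difference gives rate.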
# JMJD2A Tudor = JMJD2A Tudor domain (human) inhibition; AlphaScreen JMJD2A-Tudor / H3K4me3 peptide binding; Potency, µM (titrated, usually from 114 µM), hits mostly inhibitors; O75164; actives 4.4% (n = 390,000); also: nearly all actives have a fitted effect of over 50% in size
# L3MBTL1 inh = L3MBTL1 (human) inhibition | AlphaScreen L3MBTL1–H3K9me1 peptide binding | Potency, µM (top dose mostly 57.1 µM), most hits filed as inhibitors | actives 0.66% (n = 230,000) | AID 485360; also: nearly all actives have a fitted effect of over 60% in size
#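 Read-out is AlphaScreen signal from streptavidin donor and nickel chelate acceptor beads (10 ug/mL final each) bridging L3MBTL1 (50 nM) and biotinylated K9-monomethylated H3(1-15) peptide (75 nM), after 30 min compound exposure at room temperature.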
# HP1b chromo inh = inhibitors of HP1-beta chromodomain binding to methylated histone tails; AlphaScreen HP1-beta / biotin-H3K9me3 peptide binding; Potency, µM (titrated, usually from 114 µM), most hits filed as inhibitors; actives 0.56% (n = 390,000); also: nearly all actives have a fitted effect of over 70% in size
#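 HP1-beta protein (50 nM final) preincubated 30 min at room temperature with biotinylated H3(1-18)K9me3 peptide (50 nM) in PBS pH 7.4, 0.01% Tween-20, then compound added for 30 min. AlphaScreen streptavidin donor/nickel chelate acceptor beads (10 ug/mL final), 30 min dark, luminescence read.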
# Numbers stand for hits; – = inactive; ? = inconclusive; · = no result given; [ ] = another dose, or the depositor's remark. Calls follow the shape of the dose curve; as a rule, active = well fitted curve in the direction sought with a large enough effect; inconclusive = small, poorly fitted or top-dose-only effect, or another doubt; inactive = no such curve, though single readings can be large; an effect the other way counts as inactive or inconclusive.
SMILES,BAZ2B block,G9a inh,Sfp PPTase inh,JMJD2A Tudor,L3MBTL1 inh,HP1b chromo inh
COCc1nnc(NC(=O)C2CC(=O)N(C3CCCCC3)C2)s1 (stereo unspecified),–,·,–,–,·,–
COc1cc(NC(=S)NCCCN2CCOCC2)c(OC)cc1Cl,–,?,–,–,–,–
CC(C)(C)NC(=O)C(=O)NNC(=O)c1ccco1,56µM,–,79µM,–,–,–
CCOc1ccc(NC(=O)CCS(=O)(=O)c2ccc3nc(C)sc3c2)cc1,–,–,·,–,·,–
O=C(O)Cn1cccc1C(=O)c1ccccc1,–,56.2µM,–,–,–,–
OC(COc1cccc2ccccc12)CN1CCN(c2ccccc2)CC1 (stereo unspecified),?,50.1µM,–,50.1µM,·,–
Cn1c(=O)c2c(nc(N/N=C/c3ccco3)n2C)n(C)c1=O,–,·,18µM,–,–,–
CC1CCCC(C)N1/N=C/c1cccc(Br)c1 (stereo unspecified),?,–,–,–,·,–
Cc1ccc(-n2ncc(C(=O)Nc3cc(Cl)ccc3Cl)c2C2CCNCC2)cc1,–,45µM,–,?,·,–
COc1ccc(Cc2nnc(NS(=O)(=O)c3ccc([N+](=O)[O-])cc3)s2)cc1,?,40µM,–,–,·,–
O=C(NC(NNc1ccc([N+](=O)[O-])cc1)(C(F)(F)F)C(F)(F)F)c1ccc(Cl)cc1,–,39.8µM,–,?,·,–
COc1ccc(N2CCN(CCNS(=O)(=O)c3ccc(C)cc3)CC2)cc1,–,50µM,–,–,·,–
O=C(O)c1nn(CCOc2ccc(Cl)cc2Cl)c(=O)c2ccccc12,–,–,–,–,·,–
CC(Oc1ccc(F)cc1)C(=O)NCC1(N(C)C)CCCCC1 (stereo unspecified),–,–,·,–,·,–
O=C(O)c1ccc(Cl)c(NC(=S)NC(=O)c2cccc(COc3ccccc3)c2)c1,50.1µM,–,–,?,·,?
CCCn1c(N)c(N(CCOC)C(=O)c2cc3c(s2)CCC(CC)C3)c(=O)[nH]c1=O (stereo unspecified),–,–[2.33 µM],·,–,–,–
CCOc1ccc(N(CC(=O)N2CCN(C(=O)CN(c3ccc(OCC)cc3)S(C)(=O)=O)CC2)S(C)(=O)=O)cc1,–,–,–,–,–,–
O=C(CN1C(=O)C2CCCCC2C1=O)NC1CCCc2ccccc21 (stereo unspecified),–,?,·,–,–,–
CCC1CCCCN1CCCNC(=O)CCC(=O)N1CC(C)Oc2ccccc21 (stereo unspecified),–,–,–,–,–,–
Cc1ccc(N(CCC#N)C(=O)COC(=O)C2=COCCO2)cc1,–,39.8µM,·,–,–,–
O=C(NNc1c(Cl)cccc1Cl)c1sccc1Cl,–,13µM,–,–,–,–
CCOc1ccc(NC(=O)N(Cc2c[nH]c3ccccc23)C2CCCCCC2)cc1,·,–,·,–,·,–
COc1cc2[nH]c(=S)n(Cc3ccc(C)cc3)c(=O)c2cc1OC,–,–,56µM,–,·,–
Cn1c(C(=O)NCc2ccc(F)cc2)cc2c(=O)n(C)c3ccccc3c21,–,–,·,–,·,–
CN(CCNC(=O)c1ccc(/C=N/O)nc1)Cc1ccccc1,?,25µM,–,8.9µM,–,–
SMILES,BAZ2B block,G9a inh,Sfp PPTase inh,JMJD2A Tudor,L3MBTL1 inh,HP1b chromo inh
O=C1NCCN/C1=C\C(=O)c1ccccc1,?,–,–,–,·,–
COc1cccc(OC)c1C(=O)Nc1nnc(C)s1,–,?,·,–,·,–
CCCCOCCCNCc1cccn1CCN1CCOCC1,–,?,–,7.9µM,–,–
CCCOc1ccc(Cl)cc1CN1CCOCC1,–,–,–,?,·,–
CCOC(=O)c1sc(N2C(=O)C(O)=C(C(=O)c3ccc(C)o3)C2c2cccc([N+](=O)[O-])c2)nc1C (stereo unspecified),?,45µM,?,?,·,–
O=C(Cc1ccc(NC(=O)C2CCN(C(=O)C3CC3)CC2)cc1)Nc1ccc(C(=O)N2CCOCC2)cc1,·,·,·,–,·,–

# Compound activity as filed in PubChem.
